According to PubChem BioAssay:
Unmarked numbers belong to inactive results. The rule behind the calls is not given here.

The compounds below were run against Pantothenate synthetase (Mycobacterium tuberculosis (strain ATCC 25618 / H37Rv)) (UniProt P9WIL5) (assay: Recombinant Mtb pantothenate synthetase (PanC) inhibitors, coupled enzyme, confirmatory (AID 375;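 note: 0% = full reaction with vehicle and 100% = no enzyme background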)). Details: coupled enzyme assay; at 10 µM, active compounds read high.
Pantothenate synthetase (Mycobacterium tuberculosis (strain ATCC 25618 / H37Rv)), sequence (P9WIL5 whole entry, looked up): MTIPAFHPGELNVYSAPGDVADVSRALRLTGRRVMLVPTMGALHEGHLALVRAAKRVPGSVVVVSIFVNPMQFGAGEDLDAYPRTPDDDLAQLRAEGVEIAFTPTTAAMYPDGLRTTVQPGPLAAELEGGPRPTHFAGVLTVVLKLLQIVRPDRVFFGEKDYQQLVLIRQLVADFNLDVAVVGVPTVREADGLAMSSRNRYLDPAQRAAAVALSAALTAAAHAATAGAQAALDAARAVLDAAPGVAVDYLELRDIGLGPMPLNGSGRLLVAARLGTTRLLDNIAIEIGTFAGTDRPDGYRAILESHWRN

| Compound | inhibition |
| --- | --- |
| O=c1c2[nH]c3ccc(Cl)cc3c2ncn1Cc1ccccn1 | 0% |
| CCCCc1ccc(NC(=O)C2CCCO2)cc1 (stereo not given) | 0% |
| CCn1c(SCC(=O)c2ccc(Cl)cc2)nnc1-c1ccoc1C | 0% |
| COc1ccc(CCNC(=O)CSc2nncn2N)cc1OC | 5% |
| COC(=O)c1cccc(S(=O)(=O)N2CCN(c3nc4ccccc4s3)CC2)c1 | 2% |
| O=C(CS(=O)(=O)c1cn(Cc2ccc(Cl)cc2)c2ccccc12)N1CCCC1 | 6% |
| CCOC(=O)N1CCN(C(=O)c2cccn3c(=O)c4sccc4nc23)CC1 | 0% |
| CC(C)C(C(=O)Nc1ccc2c(c1)OCO2)N1C(=O)c2ccccc2C1=O (stereo not given) | 0% |
| Cc1cc(=O)oc2c1c(C)nn2-c1ccc(C(=O)OC(C)C)cc1 | 0% |
| COC(=O)c1ccccc1NC(=O)C1CC(=O)N(c2ccc(F)cc2)C1 (stereo not given) | 20% |
| C#CC1(O)CC(C)N(C)C(C)C1 (stereo not given) | 6% |
| Cc1ccc(C(C(=O)NC2CCCCC2)N2CCOCC2)cc1 (stereo not given) | 0% |
| O=C(Nc1ccc2c(c1)OCCO2)C1CCCN1S(=O)(=O)c1cccc2cccnc12 (stereo not given) | 0% |
| Cc1cc(C)c(OCC(=O)Nc2cccc(O)c2)cc1C | 0% |
| COC(=O)c1oc2ccc(Br)cc2c1NC(C)=O | 0% |
| CCOC(=O)C1=C(c2ccccc2)Nc2nc(C)nn2C1c1cccc(OC)c1OC (stereo not given) | 0% |
| O=C(NC1CCCCC1)c1cc2nc(-c3ccco3)cc(C(F)(F)F)n2n1 | 0% |
| CCOC(=O)/C(C#N)=C(/C)c1ccc(OC)cc1 | 0% |
| Cc1cccc(-c2c3c(=O)n(C)c(=O)n(C)c3cn2-c2ccc(O)cc2)c1 | 0% |
| COCCN(C(=O)c1csnn1)C(C(=O)NC(C)(C)C)c1cccc(OC)c1 (stereo not given) | 1% |

| Compound | inhibition |
| --- | --- |
| COc1ccc(C(=O)NCCC(C)C)cc1S(=O)(=O)N1CCOCC1 | 9% |
| O=C(C1CC1)N1CCc2cc(S(=O)(=O)N(CCO)Cc3ccccc3)ccc21 | 0% |
| COc1cc(-c2noc(-c3ccccc3C(=O)NCc3ccco3)n2)cc(OC)c1OC | 9% |
| Cc1cc(C)cc(NC(=O)C2CCCN(S(=O)(=O)c3cnc[nH]3)C2)c1 (stereo not given) | 0% |
| O=c1c(O)c(-c2ccc(O)cc2O)oc2cc(O)cc(O)c12 | 9% |
| COc1ccc(-c2nnc3sc(-c4c(OC)cccc4OC)nn23)cc1 | 6% |
| CCOC(=O)N1CCC(N(C(=O)Nc2cccc(OC)c2)C(C)CC)CC1 (stereo not given) | 0% |
| N#Cc1c(N)oc(-c2cccs2)c1-c1cccs1 | 1% |
| COC(=O)c1[nH]c2cc(OC)ccc2c1NC(=O)CN1CCOCC1 | 0% |
| O=C(Cn1c(-c2cncs2)nc2ccccc21)NC1CCCC1 | 0% |
| CC(=O)NCc1nc2ccccc2n1C(C)C | 0% |
| CCOC(=O)CC(=O)CSc1nc(-c2cccnc2)ccc1C#N | 0% |
| CCN(CC)CCOC(=O)C1(C2CCCCC2)CCCCC1 | 0% |
| COc1cc2c(=O)n(Cc3ccccc3)c(=O)n(CC(=O)NCc3ccco3)c2cc1OC | 7% |
| Cc1ccccc1NC(=O)C1Cc2ccccc2C(=O)O1 (stereo not given) | 0% |
| C=CCOC(=O)C(C#N)c1nc2ccccc2nc1N1CCN(Cc2ccccc2)CC1 (stereo not given) | 2% |
| Cc1nc2ccccn2c1/C(O)=C1\C(=O)C(=O)N(CCN2CCOCC2)C1c1cccs1 (stereo not given) | 0% |
| CN(C)c1ccc(CNn2cnnc2)cc1 | 2% |
| O=C(O)c1cc(Cl)c(Cl)cc1C(=O)N1CCCC1 | 1% |
| Cc1cc(=O)oc2cc(Oc3ncccn3)ccc12 | 6% |
